Source: PubChem BioAssay
This is a sample that favours compounds with a hit; in the whole collection about 6.3% have one here.
tim23-1 inh: growth inhibitors of tim23-1 mutant yeast. S. cerevisiae tim23-1 growth, BacTiter-Glo luminescence, 24 h. inhibition, % at 20 µM. 1.3% of 330,000 active;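 active = growth inhibition of the mutant yeast at or above 50%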;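 also: temperature-sensitive mutant grown at 25 °C; plate controls were DMSO-treated mutant yeast for no effect and medium wells lacking yeast for full effect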
Mdm2-MdmX inh: human Mdm2/MdmX binding inhibition. O15151+Q00987. SaOS-2 split-luciferase Mdm2/MdmX complementation, luminescence. inhibition, % at 8 µM. 3% of 330,000 active. AID 485346;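 active = inhibition of at least 50% at 8 µM in the primary screen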
Target sequence (O15151 whole entry, looked up): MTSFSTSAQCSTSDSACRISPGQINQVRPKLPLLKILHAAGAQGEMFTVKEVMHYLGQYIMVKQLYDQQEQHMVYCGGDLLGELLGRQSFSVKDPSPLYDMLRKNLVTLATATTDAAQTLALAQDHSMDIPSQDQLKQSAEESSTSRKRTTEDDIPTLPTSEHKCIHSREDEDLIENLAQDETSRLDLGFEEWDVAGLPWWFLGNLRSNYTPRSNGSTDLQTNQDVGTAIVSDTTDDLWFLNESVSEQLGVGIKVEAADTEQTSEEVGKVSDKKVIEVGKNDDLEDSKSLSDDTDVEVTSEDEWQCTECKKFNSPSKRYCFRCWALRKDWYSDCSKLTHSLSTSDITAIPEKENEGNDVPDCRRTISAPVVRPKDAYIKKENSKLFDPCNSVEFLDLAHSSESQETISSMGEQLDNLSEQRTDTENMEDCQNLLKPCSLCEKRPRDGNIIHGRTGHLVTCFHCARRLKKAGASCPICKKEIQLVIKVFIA
Target sequence (Q00987 whole entry, looked up): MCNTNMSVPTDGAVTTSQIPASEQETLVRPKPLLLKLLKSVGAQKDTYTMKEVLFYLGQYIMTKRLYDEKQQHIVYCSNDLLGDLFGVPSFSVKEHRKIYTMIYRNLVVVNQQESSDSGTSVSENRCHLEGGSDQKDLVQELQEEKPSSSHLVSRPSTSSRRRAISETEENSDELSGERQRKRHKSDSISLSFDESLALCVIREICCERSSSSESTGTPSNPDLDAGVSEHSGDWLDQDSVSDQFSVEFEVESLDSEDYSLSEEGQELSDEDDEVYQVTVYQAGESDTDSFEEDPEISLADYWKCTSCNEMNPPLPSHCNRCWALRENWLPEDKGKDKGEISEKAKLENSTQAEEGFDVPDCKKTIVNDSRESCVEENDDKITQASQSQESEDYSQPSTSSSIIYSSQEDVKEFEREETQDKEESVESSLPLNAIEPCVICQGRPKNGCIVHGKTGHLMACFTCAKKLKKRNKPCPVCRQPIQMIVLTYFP
MPTP block: inhibitors of mitochondrial permeability transition pore. 1.4% of 360,000 active. inhibition, % at 10 µM. isolated mouse mitochondria, Ca2+ swelling absorbance, 30 min;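 active = inhibition of 50% or more, scaled per plate between neutral and stimulator controls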;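 also: 0% = DMSO wells given calcium and 100% = 1 mM EGTA wells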
tim10-1 inh: inhibits growth of tim10-1 mutant yeast. S. cerevisiae tim10-1 ts strain growth, BacTiter-Glo, 24 h. inhibition, % at 20 µM. 2.2% of 330,000 active;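 active = inhibition of at least 40%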;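 also: mutant grown at 25 °C; 0% = DMSO wells with yeast and 100% = wells holding no yeast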
TIM10 inh: growth inhibitors of TIM10 yeast strain; inhibition, % at 10 µM; S. cerevisiae TIM10 strain growth, BacTiter-Glo luminescence, 24 h; 1.4% of 330,000 active;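 active = inhibition of 40% or more at the single tested concentration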;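 also: wild-type TIM10 isogenic control strain grown at permissive 25 °C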
tim10-1 conf: tim10-1 yeast growth inhibition, confirmed; shares compounds with tim10-1 inh; S. cerevisiae tim10-1 ts strain growth, BacTiter-Glo, 24 h; inhibition, % at 20 µM; 56% of 7,400 active;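 active = inhibition of yeast growth at or above a set limit in either of two repeat tests at 20 µM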;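 also: tim10-1 mutant grown at permissive 25 °C to find synthetic lethal compounds; 0% = DMSO yeast wells and 100% = medium wells without yeast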
Active calls of the source: *; x = not tested or not shown.

SMILES	tim23-1 inh	Mdm2-MdmX inh	MPTP block	tim10-1 inh	TIM10 inh	tim10-1 conf
CCCc1cc(-c2n[nH]c(=S)n2CC)cs1	40	-20	1	29	38	x
Cc1ccccc1-n1c(SCC(=O)Nc2ccccc2)nc2nc3c(cc2c1=O)CCCC3	25	5	-1	44*	23	10
CCNc1ccc(Br)cc(C(=O)/C=C/c2c(Cl)cccc2Cl)c1=O	33	26	21	55*	39	49*
COc1ccc(CCNc2oc(COc3ccccc3)nc2C#N)cc1	19	16	14	47*	5	43*
CN(C(=S)NC(=O)c1ccc(Cl)cc1)C1CCCCC1	24	-5	0	42*	31	10
COCC(=O)Nc1sc2c(c1C(=O)OC)C(C(=O)OC)CC2 (stereo unspecified)	14	26	6	43*	-6	7
[O-][N+](=Cc1ccccc1)CC1(O)CCCCC1	x	x	-1	x	x	x
COC(=O)C1=C(C)N(c2cccc(Cl)c2)C(=O)C1	34	28	1	52*	6	34*
CN=C(Nc1cc(Cl)ccc1Cl)SC1CC(=O)N(c2ccc(C(=O)OC)cc2)C1=O (stereo unspecified)	42	32	-1	44*	14	42*
CC(C)C[C@H]1CN(CCCC[C@H]2CNC(=O)C(=O)N2CCc2ccc(O)cc2)C(=O)C(=O)N1Cc1ccccc1	x	x	-1	x	x	x
CNc1cncc(-c2cccc(C(=O)NC3CC3)c2)n1	x	x	0	x	x	x
COc1ccc(NC2CCN(C3CC(=O)N(c4ccc(F)c(Cl)c4)C3=O)CC2)cc1 (stereo unspecified)	33	13	0	54*	37	42*
CC(=O)Nc1cc(-c2cccc(N)c2)cn2c(-c3ccccc3)cnc12	x	x	-1	x	x	x
COc1ccccc1-c1cc(-c2ccc(O)cc2)nc(N)c1C#N	48	38	0	31	16	x
Cc1ccc(C)c(N2CCN(C(C(=O)NC3CCCC3)c3ccco3)CC2)c1 (stereo unspecified)	x	x	0	x	x	x
O=C(CNC(=O)c1n[nH]c2ccccc12)Nc1ccc(F)c(F)c1F	-1	6	0	-5	4	x
O=C(NCc1ccco1)c1ccc([N+](=O)[O-])o1	29	6	-3	42*	-7	28
Cc1nc(CN2CCN(S(=O)(=O)c3c(Cl)cc(Br)cc3Cl)CC2)cs1	45	3	-2	49*	33	44*
CC(C)(C)c1ccc(S(=O)(=O)NC(=O)C2(C)CCN2C(=O)CC2CCCCC2)cc1 (stereo unspecified)	x	x	1	x	x	x
Cc1cn([C@H]2C[C@H](O)[C@@H](CNCc3cccc(OC4CCCC4)c3)O2)c(=O)[nH]c1=O	x	x	-1	x	x	x
COc1ccc(OC)c(NC(=O)C2(C)CCN2C(=O)CC2CC2)c1 (stereo unspecified)	x	x	0	x	x	x
CC1CCc2c(sc(N)c2C(N)=O)C1 (stereo unspecified)	17	-12	-1	41*	1	25
O=C(CCC(=O)OCCOc1ccccc1)OCCOc1ccccc1	x	x	0	x	x	x
COc1cc(C(c2c(C)[nH][nH]c2=O)c2c(C)[nH][nH]c2=O)ccc1OCc1ccc([N+](=O)[O-])cc1	21	-39	-1	57*	26	51*
C=CCOC(=O)C(C#N)c1nc2ccccc2nc1N1CCN(Cc2ccc3c(c2)OCO3)CC1 (stereo unspecified)	42	24	1	41*	23	26
SMILES	tim23-1 inh	Mdm2-MdmX inh	MPTP block	tim10-1 inh	TIM10 inh	tim10-1 conf
O=[N+]([O-])c1cccnc1NCCNc1ncc(C(F)(F)F)cc1Cl	38	-51	0	41*	16	22
O=C(Cn1cc(COc2ccc(Cl)c(Cl)c2)nn1)NS(=O)(=O)c1ccccc1OC(F)(F)F	x	x	0	x	x	x
c1ccc2sc(-n3cc(C4CCCCC4)nn3)nc2c1	x	x	0	x	x	x
Cc1c(Cl)c([N+](=O)[O-])nn1Cc1ccc(C(=O)Nc2ccc(Cl)cn2)o1	42	-6	0	47*	38	34*
Cc1ncc(/C=C2\C(=O)Nc3ccccc32)[nH]1	-30	30	x	12	29	x
CCn1ncc(/C=C/C(=O)c2ccccc2)c1C	33	-175	11	46*	3	14
COc1cc(OC)c(N(C)S(=O)(=O)c2cccc(C(=O)OCC(=O)N(C)Cc3ccccc3)c2)cc1Cl	x	x	0	x	x	x
CN(c1ccccc1)S(=O)(=O)c1ccc(Cl)c(C(=O)Nc2ccncc2)c1	22	31	35	7	-3	x
